From PubChem BioAssay (Tox21) come the findings set out here.

“And” between values parts separate entries of the source, which are not always exact repeats. Identical values can stand only once. Inconclusive results are not listed. Some compounds were tested as several samples or in several runs, with calls that do not always agree. The source made the active and inactive calls. Unless noted, calls come from the whole dose curve; as a rule, active = well fitted curve in the direction sought with a large enough effect in the repeat runs; inconclusive = weak or mixed curves; inactive = no such curve, though single readings can be large; an effect the other way counts as inactive or inconclusive.

Assay [1] is described as follows: qHTS assay to identify small molecule agonists of the RXR signaling pathway - cell viability counter screen (AID 1159529). Note: nearly all actives have a fitted effect of over 50% in size. Note: potency is the fitted concentration of half-maximal effect. The gist of the method: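 Viability read-out for the RXR-alpha agonist qHTS: luminescent CellTiter-Glo signal after 30 min at RT. HEK 293T bla reporter cells, 2% charcoal-stripped FBS, 16 hr compound incubation; tetraoctyl ammonium bromide as cytotoxic control.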
For orientation: Quantitative high-throughput screening tests each substance at several concentrations.

Assay [2] in a line: qHTS assay to identify small molecule antagonists of the retinoid acid receptor (RAR) signaling pathway - cell viability counter screen (AID 1159551). Note: nearly all actives have a fitted effect of over 35% in size. Note: potency is the fitted concentration of half-maximal effect. The gist of the method: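 Measured by luminescent ATP detection, viability reflects C3RL4 cells treated 6 h at 37 C with test chemicals in the presence of 1 uM (final) retinol.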
The nature of assay [3]: qHTS assay to identify small molecule antagonists of the retinoic acid receptor (RAR) signaling pathway (AID 1159552; note: nearly all actives have a fitted effect of over 50% in size; note: potency is the fitted concentration of half-maximal effect). Put shortly: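 Using a RARE-driven luciferase construct in C3RL4 cells, retinol at 1 uM final provided the agonist stimulus while compounds were co-applied. After 6 hours at 37 C, luminescence was recorded to flag inhibitors of retinol signaling.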
Assay [4] concerns the target Luciferin 4-monooxygenase (Photinus pyralis) (UniProt P08659). The assay can be described thus: qHTS assay to identify small molecule inhibitors of firefly luciferase (AID 1224835). Note: nearly all actives have a fitted effect of over 25% in size. Note: potency is the fitted concentration of half-maximal effect. The gist of the method: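 Inhibition of purified Photinus luciferase is measured by luminescence. Substrate levels (D-luciferin, ATP) sit at their KM values. Each compound is tested in a concentration series.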

Assay [5] is described as follows: qHTS assay to identify small molecule agonists of the constitutive androstane receptor (CAR) signaling pathway - cell viability counter screen (AID 1224836). Note: series mostly up to about 92 µM; nearly all actives have a fitted effect of over 45% in size. The gist of the method:
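Multiplexed viability check: HepG2-CYP2B6-hCAR cells, 15-point compound dosing, 0.75 uM PK11195 final, 23 h at 37 C, CellTiter-Fluor fluorescence.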

Assay [6] can be described thus: qHTS assay to identify small molecule antagonists of the constitutive androstane receptor (CAR) signaling pathway - cell viability counter screen (AID 1224837). Note: series mostly up to about 92 µM; nearly all actives have a fitted effect of over 45% in size. Put shortly:
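To flag cytotoxic false antagonists, HepG2 hCAR/CYP2B6-2.2kb cells were treated 23 hr with 15-concentration compound series and 50 nM CITCO at 37 C/5% CO2; CellTiter-Fluor fluorescence was the measured end point.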

For assay [7], the target named is Nuclear receptor subfamily 1 group I member 3 (Homo sapiens) (UniProt Q14994). The assay is described as follows: qHTS assay to identify small molecule antagonists of the constitutive androstane receptor (CAR) signaling pathway (AID 1224838).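 Note: HepG2 cells stably expressing hCAR with CYP2B6 luciferase reporter stimulated by CITCO; nearly all actives have a fitted effect of over 40% in size.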 Note: potency is the fitted concentration of half-maximal effect. The gist of the method: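 Human hepatoma HepG2 cells expressing hCAR and a CYP2B6 promoter (2.2 kb) luciferase construct; compound titration (15 points) with 50 nM CITCO final, 24 h at 37 C/5% CO2; luminescence via ONE-Glo after 30 min at room temperature.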
Chain of Nuclear receptor subfamily 1 group I member 3 (Homo sapiens) (Q14994 whole entry, looked up): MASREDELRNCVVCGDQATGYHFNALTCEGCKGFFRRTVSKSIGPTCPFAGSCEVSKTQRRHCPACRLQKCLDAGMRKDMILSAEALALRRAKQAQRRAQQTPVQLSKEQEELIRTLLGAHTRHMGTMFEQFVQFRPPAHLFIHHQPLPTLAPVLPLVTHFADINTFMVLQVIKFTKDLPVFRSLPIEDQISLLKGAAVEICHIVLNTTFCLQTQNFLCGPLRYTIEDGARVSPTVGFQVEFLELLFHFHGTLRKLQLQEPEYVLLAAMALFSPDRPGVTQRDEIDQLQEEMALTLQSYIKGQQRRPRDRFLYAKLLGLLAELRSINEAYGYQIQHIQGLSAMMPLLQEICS

Assay [8] shares this target. The assay can be described thus: qHTS assay to identify small molecule agonists of the constitutive androstane receptor (CAR) signaling pathway (AID 1224839). Note: nearly all actives have a fitted effect of over 15% in size. Note: potency is the fitted concentration of half-maximal effect. Put shortly: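 Using human hepatoma HepG2 cells engineered with hCAR and a CYP2B6-2.2kb reporter, 15-concentration compound series were incubated 24 h alongside PK11195 at 0.75 uM final, with luminescence quantified afterwards.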

The nature of assay [9]: qHTS assay to identify small molecule antagonists of the estrogen related receptor signaling pathway with the pleiotropic PPARgamma coactivator (PGC) from Tox21 10K library - cell viability counter screen (AID 1224840; active = well fitted cell-killing curve with a large enough effect in the repeat runs, not every such curve was filed as active; note: nearly all actives have a fitted effect of over 40% in size; note: potency is the fitted concentration of half-maximal effect). The gist of the method:
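Seeded PGC/ERR cells (2,000/well, 6 h, 37 C/5% CO2) get compound by pin tool; 17.5 h incubation at 37 C; CellTiter-Fluor added, 30 min, fluorescence measured.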

Assay [10] can be described thus: qHTS assay to identify small molecule agonists of the estrogen related receptor signaling pathway with the pleiotropic PPARgamma coactivator (PGC) from Tox21 10K library (AID 1224842). Note: nearly all actives have a fitted effect of over 15% in size. Put shortly:
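Luminescence from One-Glo (30 min, room temperature) measured after PGC/ERR cells had 18 h at 37 C with pinned compound (23 nL in DMSO). Cells had been seeded at 2,000 per well and pre-incubated 6 h.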

Assay [11] deals with Thyrotropin receptor (Homo sapiens) (UniProt P16473). The assay can be described thus: qHTS assay to identify small molecule agonists of the thyroid stimulating hormone receptor (TSHR) signaling pathway (AID 1224843; calls by dose curve; note: nearly all actives have a fitted effect of over 45% in size; note: potency is the fitted concentration of half-maximal effect). Put shortly: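 Agonist activity read as cAMP rise via d2/cryptate HTRF competition, 1 h room-temperature detection, in HEK293 cells expressing TSHR. Fifteen-point titrations, each run in triplicate, with a 30 min room-temperature incubation beforehand.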
Chain of Thyrotropin receptor (Homo sapiens) (P16473 whole entry, looked up): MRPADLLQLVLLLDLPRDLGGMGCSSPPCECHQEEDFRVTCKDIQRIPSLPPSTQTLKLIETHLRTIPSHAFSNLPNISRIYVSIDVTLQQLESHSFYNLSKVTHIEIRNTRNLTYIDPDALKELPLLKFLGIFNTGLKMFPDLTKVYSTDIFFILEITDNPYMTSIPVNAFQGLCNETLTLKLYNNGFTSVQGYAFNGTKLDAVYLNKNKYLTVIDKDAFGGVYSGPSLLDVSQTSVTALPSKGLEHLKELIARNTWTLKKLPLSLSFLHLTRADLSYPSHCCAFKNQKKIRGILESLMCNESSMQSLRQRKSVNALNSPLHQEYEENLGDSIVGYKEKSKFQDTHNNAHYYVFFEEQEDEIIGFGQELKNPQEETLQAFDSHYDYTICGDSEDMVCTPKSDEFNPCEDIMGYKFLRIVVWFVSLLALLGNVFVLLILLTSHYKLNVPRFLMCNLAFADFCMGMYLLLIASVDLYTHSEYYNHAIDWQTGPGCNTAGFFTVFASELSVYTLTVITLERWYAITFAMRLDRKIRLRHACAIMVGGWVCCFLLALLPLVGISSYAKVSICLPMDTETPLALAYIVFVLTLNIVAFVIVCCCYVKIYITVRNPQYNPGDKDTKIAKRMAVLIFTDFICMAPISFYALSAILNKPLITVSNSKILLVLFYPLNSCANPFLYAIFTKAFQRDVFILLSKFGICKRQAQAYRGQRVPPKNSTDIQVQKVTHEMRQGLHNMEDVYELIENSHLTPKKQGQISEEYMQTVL

Assay [12] can be described thus: qHTS assay to identify small molecule antagonists of the estrogen related receptor (ERR) signaling pathway from Tox21 library - cell viability counter screen (AID 1224834). Note: nearly all actives have a fitted effect of over 30% in size. Note: potency is the fitted concentration of half-maximal effect. Put shortly: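 Seeded ERR cells were rested 6 h at 37 C/5% CO2 before compounds, positive and negative controls or DMSO were added. Incubation continued for 17.5 h, and viability was then quantified by CellTiter-Fluor fluorescence.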

A short description of assay [13]: qHTS assay to identify small molecule antagonists of the estrogen related receptor signaling pathway with the pleiotropic PPARgamma coactivator (PGC) from Tox21 10K library (AID 1224841; call rule not given here; note: actives are mostly falling curves and most rising ones were filed inactive; nearly all actives have a fitted effect of over 50% in size; note: potency is the fitted concentration of half-maximal effect). The gist of the method:
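Test chemicals dissolved in DMSO were applied to pre-incubated (6 h) PGC/ERR cells at 2,000 cells/well for an 18 h, 37 C treatment; reporter luminescence was then read using One-Glo.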

The nature of assay [14]: qHTS assay to identify small molecule agonists of the retinoic acid receptor (RAR) signaling pathway (AID 1159553). Put shortly: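 6 hr compound exposure (DMSO vehicle) of overnight-plated C3RL4 RARE-luc cells at 37 C; luminescence quantified after 30 min RT with luciferase reagent.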
A short description of assay [15]: qHTS assay to identify small molecule antagonists of the estrogen related receptor (ERR) signaling pathway - cell viability counter screen (AID 1224818). Note: series mostly up to about 46 µM. The gist of the method:
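Compounds dissolved in DMSO were applied to ERR cells seeded at 2,000 per well 6 h earlier. Cell viability followed 17.5 h later via 30-min CellTiter-Fluor fluorescence.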

The nature of assay [16]: qHTS assay to identify small molecule antagonists of the estrogen related receptor signaling pathway with the pleiotropic PPARgamma coactivator (PGC) cell viability counter screen (AID 1224822; note: series mostly up to about 46 µM). Put shortly: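 Counter screen for cell viability: PGC/ERR cells, 6 h pre-incubation after plating, 17.5 h compound exposure at 37 C, fluorescence from CellTiter-Fluor after 30 min.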

Chain of Luciferin 4-monooxygenase (Photinus pyralis) (P08659 whole entry, looked up): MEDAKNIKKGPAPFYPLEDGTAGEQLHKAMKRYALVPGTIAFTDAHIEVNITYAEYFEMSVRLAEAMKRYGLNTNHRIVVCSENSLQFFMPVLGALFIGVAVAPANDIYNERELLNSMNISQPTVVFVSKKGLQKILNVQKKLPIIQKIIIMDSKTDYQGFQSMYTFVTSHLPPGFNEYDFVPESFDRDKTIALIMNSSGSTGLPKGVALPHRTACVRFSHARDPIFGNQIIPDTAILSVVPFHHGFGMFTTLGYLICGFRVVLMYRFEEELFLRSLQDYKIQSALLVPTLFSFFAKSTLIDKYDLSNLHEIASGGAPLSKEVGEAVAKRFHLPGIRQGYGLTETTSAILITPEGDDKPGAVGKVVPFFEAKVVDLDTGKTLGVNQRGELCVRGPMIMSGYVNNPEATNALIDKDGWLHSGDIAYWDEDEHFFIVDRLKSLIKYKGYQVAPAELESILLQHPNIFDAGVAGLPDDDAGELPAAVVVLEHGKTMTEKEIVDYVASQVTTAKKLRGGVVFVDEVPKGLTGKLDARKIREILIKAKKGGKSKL

Regarding `C[C@]12Cc3cn[nH]c3C[C@@H]1CC[C@@H]1[C@@H]2CC[C@@]2(C)[C@H]1CC[C@]2(C)O`, the Potency in assay [1] was 6.01 µM (active). For the same compound, the Potency result in assay [2], in assay [3], in [4], in assay [5], in [6] and in [7] was “inactive” throughout. Also, the Potency entry in assay [8], in assay [9], in assay [10] and in [11] was “inactive” in each case.

Consider `BrCC(Br)(Br)Br`, for which the Potency entry in [1], in assay [2], in assay [3], in [12], in [5] and in assay [6] was “inactive” each time. Also, the Potency entry in [7], in assay [8], in [9], in [13] and in assay [10] was “inactive” in each case.

For the compound `Cc1ccc2cc3c(ccc4ccccc43)c3c2c1CC3`, the Potency result in assay [1], in [2], in assay [3], in [12], in assay [5] and in [9] was “inactive” each time. In addition, in assay [11], the Potency result was “inactive”. Also, the Potency in assay [4] is 11.3 µM (active); in assay [7], 0.865 µM (active).

With `ClC1=C(Cl)[C@]2(Cl)[C@H]3[C@H]([C@@H]4C=C[C@H]3C4)[C@@]1(Cl)C2(Cl)Cl`, the Potency in assay [1] was 49 µM (active); in assay [8] it was 13.7 µM (active). In addition, the Potency result in assay [2], in [12], in [4], in assay [5], in [6] and in assay [7] was “inactive” in each case. The Potency entry in assay [9] is “inactive”.

Consider `CC(Cc1ccc(O)cc1)NCC(O)c1cc(O)cc(O)c1` (stereo not drawn), for which the Potency result in assay [1], in [2], in [14], in assay [15], in [16] and in [12] was “inactive” in each case. Also, the Potency entry in assay [4], in [5], in assay [6], in assay [7], in [8] and in [9] was “inactive” each time.

As to `O=C1C(Cl)=C(Cl)C(=O)C(Cl)=C1Cl`, the Potency in [1] was 38.9 µM (active); in assay [2], 60.9 µM (active) and inactive; in assay [3], 54.3 µM (active) and 61.1 µM (active); in assay [12], 34.2 µM (active) and 30.6 µM (active); in assay [4], 31.6 µM (active) and 15.9 µM (active); in assay [9] it was 54.3 µM (active) and inactive. The Potency in assay [13] was 60.9 µM (active) and inactive; in assay [11] it was 27.2 µM (active). Moreover, the Potency entry in assay [7], in [8] and in [10] was “inactive” throughout.

For `COC(=O)/C=C(\C)OP(=O)(OC)OC`, the Potency result in assay [1], in assay [2], in [3], in assay [12], in [4] and in assay [5] was “inactive” throughout. Besides, the Potency entry in assay [6], in [7], in assay [9], in assay [10] and in assay [11] was “inactive” in each case.

`CCOP(=S)(OCC)SC(CCl)N1C(=O)c2ccccc2C1=O` (stereo not drawn): the Potency entry in [1], in assay [2], in [14], in assay [12], in [4] and in assay [5] was “inactive” throughout. Further, the Potency result in assay [6], in assay [7], in [9], in [13] and in [10] was “inactive” in each case.

With `COc1ccc2[nH]cc(CCN(C(C)C)C(C)C)c2c1`, the Potency result in [1], in assay [2], in assay [3], in assay [12], in assay [4] and in assay [5] was “inactive” each time. Besides, the Potency result in [7], in [8] and in assay [9] was “inactive” each time.

`CCC1COC(Cn2cncn2)(c2ccc(Cl)cc2Cl)O1` (stereo not drawn): the Potency entry in assay [1], in assay [2], in assay [14], in [4], in assay [5] and in [6] was “inactive” each time. In addition, the Potency entry in assay [7] and in [10] was “inactive” each time. Besides, the Potency in [13] is 61.1 µM (active).
